The panel holds about 83,000 compounds, 20% with a hit somewhere; the sample as a whole holds those more often.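 Values shown are percent growth following 48 h exposure of cells in 96-well plates to a single concentration of compound; below 10 was considered active.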 The source made the active and inactive calls.

The assay relates to COLO 205 colon. Briefly: NCI-60 one-dose screen, 48 h (100 = growth as untreated, 0 = no growth, -100 = all killed). Particulars: 10 µM unless noted. Here is the method:
Cells are grown in 96 well plates and exposed to the test compound for 48 hours. Compounds are tested at a single concentration, which is 10^-5 M for most compounds. The reported endpoint is percent growth (GI% or GIPRCNT), where numbers from 0 - 100% represent growth inhibition, and numbers from -100% - 0 represent cell death. For example, a value of 40 represents 60% growth inhibition. A value of 0 means no net growth occurred over the course of the experiment. A value of -40 indicates 40% of cells at the beginning of the experiment died by the end of the experiment. A value of -100 means all cells are dead at the end of the experiment.
NCI-60 Human Tumor Cell Lines Screen was performed using the standard one-dose NCI protocol, which is described in more detail at https://dtp.cancer.gov/discovery_development/nci-60/default.htm.
Compounds with GIPRCNT values below 10 were considered active. Activity score was based on GIPRCNT using the following formula: […]
Score is 0 for GIPRCNT values of 100 or above, 50 for GIPRCNT values of 0, and 100 for GIPRCNT values of -100.
As for `Cc1ccc(-c2nc(SCC(=O)c3ccccc3)nc(Nc3ccc(S(N)(=O)=O)cc3)c2C#N)cc1`, the growth was 101% (inactive).

Consider `O=C(Nc1ccc(Cl)c(C(F)(F)F)c1)Nc1ccc2oc(=O)ccc2c1`, for which the growth is 58% (inactive).

Take `CN1CCN(CC#CCn2c3c(c4ccccc42)C[C@]2(C)[C@H]4CC=C5[C@@H]6CC(C)(C)CC[C@]6(C(=O)N6CCOCC6)CC[C@@]5(C)[C@]4(C)CC[C@H]2C3(C)C)CC1`: the growth is 87.3% (inactive).

For `CN1CCN(Cc2ccc(NC(=O)c3cncc(C#Cc4cnc5ccc(OCC6COC6)nn45)c3)cc2C(F)(F)F)CC1`, the growth is -76.3% (active).

In the case of `CSc1ccc(C(=NNS(=O)(=O)c2ccc(C)cc2)c2ccc(Cl)cc2)cc1`, the growth was 119% (inactive).

Take `CC(=C(c1ccc(OCCN2CCCC2)cc1)c1ccc(OCCN2CCCC2)cc1)c1ccc(Cl)cc1`: the growth is -74.4% (active).

For `CCOC(=O)c1c(NC(=O)c2ccc(C(F)(F)F)cc2)sc2c3c(ccc12)OCN(C)C3`, the growth was -22% (active).

Take `CC(C)=CCC[C@](C)(O)[C@H]1CC[C@]2(C)[C@@H]1CC[C@@H]1[C@@]3(C)CC[C@H](N)C(C)(C)[C@@H]3CC[C@]12C`: the growth was -31.4% (active).

On to `COc1ccc(C2CC(c3cccc(OCCCCOc4cccc(C5=NOC(c6ccc(OC)cc6)C5)c4)c3)=NO2)cc1` (stereo not given), for which the growth is 100% (inactive).

Consider `COc1ccc(CC(C)=C(c2ccc(OCCN3CCCC3)cc2)c2ccc(OCCN3CCCC3)cc2)cc1`, for which the growth is -61% (active).

As to `O=S1SC(c2ccccc2)=NN1c1cc(F)cc(F)c1` (stereo not given), the growth is 107% (inactive).

For `CC1(C)CC[C@]2(C(=O)NCCCCCCN(CCCN)CCCN)CC[C@]3(C)C(=CC[C@@H]4[C@@]5(C)CC[C@H](O)C(C)(C)[C@@H]5CC[C@]43C)[C@@H]2C1`, the growth is 102% (inactive).

Take `CCOc1cccc(/C(N)=N/C(N)=N/c2nc3ccccc3s2)c1`: the growth was 113% (inactive).

As to `CC(C)(C)Nc1nc2c(OCCc3ccccc3)cccn2c1-c1ccc([N+](=O)[O-])cc1`, the growth is 49% (inactive).

For the molecule `NCCNC(=O)c1cccc(COc2ccccc2NC(=O)c2cc(Br)c(Br)[nH]2)c1`, the growth is 110% (inactive).

For `O=C1Nc2ccc(F)cc2/C1=C\C(=O)c1ccc(NS(=O)(=O)c2ccccc2)cc1`, the growth was 113% (inactive).

Consider `O=C1Nc2ccccc2/C1=N\c1nnc(-c2ccccc2)o1`, for which the growth is 107% (inactive).

Regarding `C1=CC(c2nn3c(-c4ccccc4)nnc3s2)=Cc2ccccc2O1`, the growth is 90.2% (inactive).

Consider `C#Cc1nc(C(=O)NCCCCCCC(=O)NO)cs1`, for which the growth is -61.7% (active).

Turning to `O=C(CSc1nc2ccccc2c(=O)n1-c1ccccc1)N/N=C/c1ccc(Oc2ccc(Cl)cc2)cc1`, the growth is 49.2% (inactive).

`COc1cc2oc(-c3cccc(NC(=O)[C@@H](N)C(C)C)c3)cc(=O)c2c(OC)c1OC`: the growth is 111% (inactive).

Regarding `CCCCCc1ccc(S(=O)(=O)Nc2cc(-c3csc(N)n3)ccc2OC)cc1`, the growth is 117% (inactive).

For the molecule `C#Cc1cc(C(=O)Nc2ccc(CNCCN3CCOCC3)c(C(F)(F)F)c2)ccc1C`, the growth was 105% (inactive).

For `O=C(CSc1nc2ccccc2c(=O)n1-c1ccc(S(=O)(=O)Nc2ccc(Cl)nn2)cc1)Nc1ccc(S(=O)(=O)Nc2ccc(Cl)nn2)cc1`, the growth was 111% (inactive).

Consider `CC(=O)Nc1ccccc1-c1nc2ccccc2s1`, for which the growth was 113% (inactive).

Consider `Cc1[nH]c(C(=O)Nc2ccc(C(N)=O)cc2N2CCOC(C)C2)c(Cl)c1Cl` (stereo not given), for which the growth was 124% (inactive).

As for `COc1cc2cc(Oc3ccc(NC(=O)c4cc(C(F)(F)F)cc(C(F)(F)F)c4)cc3)c(C)nc2cc1OCCN1CCOCC1`, the growth was 66.7% (inactive).

As for `COc1cc2c3c(cc4c5c(ccc4c3c1OC)OCO5)N(CCN(C)C)C2=O`, the growth is -10.7% (active).

On to `N#Cc1c(-c2cccs2)cc(-c2cnccn2)nc1SCC(=O)N/N=C/c1ccc(Cl)cc1`, for which the growth is 115% (inactive).

Consider `CCc1nnc(NC(=O)c2cc(-c3ccc(Cl)cc3Cl)oc2C)s1`, for which the growth was 105% (inactive).

On to `COc1ccc(C(=NNS(=O)(=O)c2ccc(C)cc2)c2ccccc2)cc1OC`, for which the growth was 111% (inactive).

Consider `CC(Nc1ncnc2ccc(-c3cnc(N)nc3)cc12)c1ccccc1` (stereo not given), for which the growth was 49.6% (inactive).

In the case of `N/C(=N\C(N)=N\c1nc2ccccc2s1)c1ccc(Cl)cc1`, the growth was 104% (inactive).

As for `COc1ccc2[nH]cc(-c3nn4cc(-c5ccncc5)nc4s3)c2c1`, the growth was 47% (inactive).

`Cc1ccc(NC(=O)Nc2nc3ccc([N+](=O)[O-])cc3s2)cc1`: the growth is 48.8% (inactive).

On to `CN1CCN(Cc2ccc(NC(=O)c3cncc(C#Cc4cnc5ccc(N)nn45)c3)cc2C(F)(F)F)CC1`, for which the growth was -41.8% (active).

In the case of `Cc1csc(/N=C(N)/N=C(\N)c2cccc(C#N)c2)n1`, the growth was 76.1% (inactive).

`CC(C)NC(=O)c1cc(-c2ccc(NC(=O)Nc3ccc(F)cc3)cc2)nc2cccnc12`: the growth is 118% (inactive).

`O=C1C(N2CCN(c3ccccc3)CC2)=C(Cl)C(=O)c2ncccc21`: the growth is 65.2% (inactive).

As for `CCS(=O)(=O)Nc1ccc(C(=O)CC2(O)C(=O)Nc3ccccc32)cc1` (stereo not given), the growth was 93.8% (inactive).
